Data: PubChem BioAssay (NCI)
This is part of a sample that, as a whole, favours compounds with a hit. Of some 83,000 tested, about 20% had one in any assay.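 Interpretation: 100, growth as untreated; towards 0, rising growth inhibition; 0, no net growth; 0 to -100, cell death. Compounds scoring below 10 were considered active.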 A number with no mark means an inactive call. The source made the active and inactive calls.

test system: HOP-92 NSCLC; assay: NCI-60 one-dose screen, 48 h (100 = growth as untreated, 0 = no growth, -100 = all killed); details: 10 µM unless noted

Question: Which growth does the source give for `Cc1cccc(-c2nc(Nc3ccc4ncsc4c3)c3ccccc3n2)n1` here?
Answer: 110%

Question: Which growth does the source give for `COc1ccc(-c2cc(-c3ccccc3)nc(N3CCN(CCNc4ccnc5cc(Cl)ccc45)CC3)n2)cc1` here?
Answer: -34.3% (active)

Question: `N#Cc1cccc(C2C3=C(COC3=O)N(CCO)c3cc4c(cc32)OCO4)c1` (stereo not given) was tested. Which growth did it give?
Answer: 42.4%

Question: How did the growth turn out when `CCN1C(=O)N(CC)C2C1NC(=S)N2/N=C/c1ccc(OC)cc1` (stereo not given) was run?
Answer: 70.5%

Question: `Nc1[nH]c(=S)nc2oc(-c3ccccc3)c(-c3ccccc3)c12` was tested. Which growth did it give?
Answer: 102%

Question: `N=C(N)c1ccc(-c2ccc(-c3cc(Cl)cc(Cl)c3)s2)nc1` was tested. Which growth did it give?
Answer: 87.8%

Question: `c1ccc2c(c1)CCCc1nnc3nc4ccccc4n3c1-2` was tested. Which growth did it give?
Answer: -2.09% (active)

Question: With `Nc1[nH]n2cc(-c3ccc(F)cc3)nc2c1N=Nc1ccc(S(N)(=O)=O)cc1` as the compound, how does the growth read?
Answer: 74.9%

Question: For `CNC(C)[C@H]1CCC2C3CC=C4C(=O)[C@@H](NC(=O)C=C(C)C)CC[C@]4(C)C3CC[C@@]21C` (stereo not given in full), which growth is on record?
Answer: 9.2% (active)

Question: For `COc1ccc2c(c1)/C(=N/c1n[nH]c(=S)s1)C(=O)N2`, which growth is on record?
Answer: 92.8%

Question: `Cc1ccc(-c2nc(SCc3nc4cc(Cl)c(Cl)cc4[nH]3)[nH]c(=O)c2C#N)cc1` was tested. Which growth did it give?
Answer: 104%

Question: With `COc1ccc2c(c1)c(/C(O)=C1\COC(=O)C1=O)cn2Cc1ccc(F)cc1` as the compound, how does the growth read?
Answer: 72.1%

Question: For `O=C1/C(=C2\SC(=S)N(C3CC3)C2=O)SC(=S)N1C1CC1`, which growth is on record?
Answer: 98.9%

Question: Which growth does the source give for `C#CC#CC#CC#CC#CC#CC#CC#CCC1OC[C@H](COC(=O)O[C@@H](C(=O)O[C@H]2C[C@@]3(O)[C@@H](OC(=O)c4ccccc4)[C@@H]4[C@]5(OC(C)=O)CO[C@@H]5C[C@H](O)[C@@]4(C)C(=O)[C@H](OC(C)=O)C(=C2C)C3(C)C)[C@@H](NC(=O)c2ccccc2)c2ccccc2)O1` (stereo not given in full) here?
Answer: 67.6%

Question: With `Cc1nnc(-c2ccc3c(c2)nc(/C=C/c2ccccc2)n3C2CCCCC2)o1` as the compound, how does the growth read?
Answer: 79.7%

Question: `Nc1nc(N)c2c(n1)NC(c1ccc(Cl)cc1)C1CCc3ccccc3C1=N2` (stereo not given) was tested. Which growth did it give?
Answer: 94.3%

Question: For `Fc1ccc(Cn2cc(CSc3nc4ccccc4o3)nn2)cc1`, which growth is on record?
Answer: 113%

Question: `CC(C)(C)c1cc(Cl)c(O)c(CNCCO)c1` was tested. Which growth did it give?
Answer: 90.8%

Question: For `Nc1nc2c(c3ncccc13)C(c1cccc(Cl)c1)Cc1ncccc1-2` (stereo not given), which growth is on record?
Answer: 38.6%

Question: How did the growth turn out when `COc1ccc(C(=O)N2c3ccccc3Sc3ccccc32)c(C(F)(F)F)c1` was run?
Answer: 15%

Question: For `Cc1ccc(C(=O)c2ccc(CC(=O)NN3C(=O)c4ccccc4C3=O)n2C)cc1`, which growth is on record?
Answer: 97.8%

Question: How did the growth turn out when `C=C1C(=O)O[C@H]2[C@H]1CC/C(Cn1cc(CCC)nn1)=C\CC[C@@]1(C)O[C@@H]21` was run?
Answer: -11.2% (active)

Question: For `O=C(/C=C/c1ccccc1)c1ccc(Nc2nc(Nc3ccc(F)cc3)nc(Nc3ccc(Cl)cc3)n2)cc1`, which growth is on record?
Answer: 48.1%

Question: With `N#Cc1cccc(C2C3=C(COC3=O)N(CCO)c3cc4c(cc32)CCC4)c1` (stereo not given) as the compound, how does the growth read?
Answer: 43%

Question: `CCN1C(=O)N(CC)C2Nn3c(s/c(=C\c4ccccc4Br)c3=O)=NC21` (stereo not given) was tested. Which growth did it give?
Answer: 42.9%

Question: With `Cc1ccc(C=C2C(=O)NC(=O)NC2=O)cc1` as the compound, how does the growth read?
Answer: 110%

Question: For `Cc1cccc(N2CCC(=O)NC2=S)c1`, which growth is on record?
Answer: 105%

Question: With `N#C/C(=C\c1ccc(-c2cccc(C(F)(F)F)c2)o1)c1ccccc1` as the compound, how does the growth read?
Answer: 87.5%

Question: With `N#C/C(=C\c1ccc([N+](=O)[O-])cc1)n1nnc2cc(F)c(F)cc21` as the compound, how does the growth read?
Answer: 9.03% (active)

Question: How did the growth turn out when `CC/C=C\CCC/C=C1/C(=O)C=C[C@@H]1C/C=C\CCCC(=O)OC` was run?
Answer: 83.4%

Question: `CN(C)c1ccc(/C=C(\C#N)c2cc3ccccc3[nH]2)cc1` was tested. Which growth did it give?
Answer: 26.4%

Question: Which growth does the source give for `O=C(Nc1ccc(Br)cc1)C1=NCCCCN1` here?
Answer: 102%

Question: How did the growth turn out when `CNC(=O)c1cc(Oc2cccc3nc(NC(=O)Nc4cc(C(F)(F)F)ccc4Cl)ccc23)ccn1` was run?
Answer: 115%

Question: With `COc1cccc(CCNc2ncnc3c2ncn3Cc2nnc3c4ccccc4c(Cl)nn23)c1` as the compound, how does the growth read?
Answer: 42.7%

Question: How did the growth turn out when `CCOC(=O)c1c(C)nc2c(c1N)/C(=C/c1ccc(OC)cc1)C(=O)N2Cc1ccccc1` was run?
Answer: 45%

Question: How did the growth turn out when `O=S(=O)(NCCNc1nccc(-c2c(-c3ccc(F)c(O)c3)nc3sccn23)n1)c1ccc(F)cc1` was run?
Answer: 33.6%

Question: `S=C(c1ccc2c(c1)OCO2)N1CCN(c2cccc(Cl)c2)CC1` was tested. Which growth did it give?
Answer: 63.9%

Question: Which growth does the source give for `CN1CCN(CCOc2ccc(-c3cnc4c(-c5ccc(F)cc5)cnn4c3)cc2)CC1` here?
Answer: 54.9%

Question: For `O=C(Cc1ccc(/C=C/C(=O)c2ncc[nH]2)cc1)Nc1cc(C(F)(F)F)cc(C(F)(F)F)c1`, which growth is on record?
Answer: 116%

Question: `CCN(CC)c1ccc(/C=N/NC(=O)Cc2ccc(Nc3ccnc(C(F)(F)F)c3)cc2)c(O)c1` was tested. Which growth did it give?
Answer: 54.1%
